According to PubChem BioAssay (NCATS):
Inconclusive results are not listed. Active and inactive are the calls of the source. Calls come from the whole dose curve; as a rule, active = well fitted curve in the direction sought with a large enough effect; inconclusive = small, poorly fitted or top-dose-only effect, or another doubt; inactive = no such curve, though single readings can be large; an effect the other way counts as inactive or inconclusive.

Key:
[1] = target: Metallo-beta-lactamase type 2 (Klebsiella pneumoniae) (UniProt C7C422); assay: qHTS to identify inhibitors of the New Delhi Metallo-beta-lactamase (NDM): assay validation screen against the NCATS LOPAC Collection (AID 1794843); conditions: NDM-1 enzyme, nitrocefin hydrolysis, absorbance 485 nm; series mostly up to 38.4 µM;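 note: nitrocefin turnover by NDM-1 measured as 485 nm absorbance at plateau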
Sequence of Metallo-beta-lactamase type 2 (Klebsiella pneumoniae) (C7C422 whole entry, looked up): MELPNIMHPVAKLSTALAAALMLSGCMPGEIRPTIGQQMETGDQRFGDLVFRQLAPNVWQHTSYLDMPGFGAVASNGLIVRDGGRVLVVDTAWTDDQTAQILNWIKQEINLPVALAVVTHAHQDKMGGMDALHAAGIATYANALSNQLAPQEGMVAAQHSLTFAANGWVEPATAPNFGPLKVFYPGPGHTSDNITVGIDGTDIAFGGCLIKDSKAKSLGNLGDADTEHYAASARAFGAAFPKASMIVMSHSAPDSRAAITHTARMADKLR
Summary of the method: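 NDM-1 at 2 nM final in 50 mM HEPES pH 7.0 with 1 uM ZnSO4 and 0.01% Tween20 was preincubated with library compounds in DMSO. Nitrocefin (50 uM stock) was then added, and absorbance at 485 nm was read at the kinetic plateau.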

[2] = target: Glutathione peroxidase 1 (Homo sapiens) (UniProt P07203); assay: Primary qHTS Assay for Inhibitors of Recombinant Selenoprotein Glutathione Peroxidase 1 (GPX1) (AID 1845191); conditions: recombinant GPX1, GR-coupled NADPH fluorescence, 15 min; series mostly up to 48.8 µM; note: nearly all actives have a fitted effect of over 65% in size
Sequence of Glutathione peroxidase 1 (Homo sapiens) (P07203 whole entry, looked up): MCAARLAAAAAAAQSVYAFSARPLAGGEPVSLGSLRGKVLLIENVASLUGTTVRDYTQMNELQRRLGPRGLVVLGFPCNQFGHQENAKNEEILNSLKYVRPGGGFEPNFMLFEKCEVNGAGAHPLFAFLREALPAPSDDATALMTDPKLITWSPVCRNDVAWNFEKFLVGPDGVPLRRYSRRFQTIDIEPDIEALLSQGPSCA
Summary of the method: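 10 nM GPX1 + cpd, 30 min RT; start w/ 1 mM GSH, 0.5 mM cumene hydroperoxide, 0.5 mM NADPH, 100 nM GR, 0.01% BSA; buffer 50 mM Tris-HCl pH 7.5, 2 mM EDTA, 150 mM NaCl; Fl 340/450, 0 & 15 min.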

[3] = target: Phospholipid hydroperoxide glutathione peroxidase GPX4 (Homo sapiens) (UniProt P36969); assay: Primary qHTS Assay for Inhibitors of Recombinant Selenoprotein Glutathione Peroxidase 4 (GPX4) (AID 1845192); conditions: recombinant GPX4, GR-coupled NADPH fluorescence, 15 min; series mostly up to 50 µM; note: nearly all actives have a fitted effect of over 65% in size
Sequence of Phospholipid hydroperoxide glutathione peroxidase GPX4 (Homo sapiens) (P36969 whole entry, looked up): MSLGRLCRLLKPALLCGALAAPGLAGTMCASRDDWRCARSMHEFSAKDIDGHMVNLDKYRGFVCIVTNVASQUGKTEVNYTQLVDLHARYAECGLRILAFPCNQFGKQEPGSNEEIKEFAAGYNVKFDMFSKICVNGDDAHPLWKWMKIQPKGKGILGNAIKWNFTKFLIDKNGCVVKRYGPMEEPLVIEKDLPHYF
Summary of the method: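 NADPH consumption, followed by fluorescence at 340/450 nm between 0 and 15 min, reports GPX4 activity via coupled glutathione reductase (100 nM). Enzyme 200 nM was pre-exposed to compound 30 min; 0.5 mM cumene hydroperoxide and 1 mM GSH served as substrates.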

Measured: Potency

Nc1nc(Cl)nc2c1ncn2[C@@H]1O[C@H](CO)[C@@H](O)[C@H]1O
inactive: [1] | [2] | [3]

COc1cc(OC)cc(-c2cc3cnc(N)nc3nc2NC(=O)NC(C)(C)C)c1
inactive: [1] | [2] | [3]

NC[C@H]1O[C@@H](n2cnc3c(N)ncnc32)[C@H](O)[C@@H]1O
inactive: [1] | [2] | [3]

CNCC[C@H](Oc1ccc(C(F)(F)F)cc1)c1ccccc1
inactive: [1] | [2] | [3]

Nc1ncnc2c1ncn2[C@@H]1O[C@H](COP(=O)(O)OP(=O)(O)OP(=O)(O)OP(=O)(O)OC[C@@H]2O[C@H](n3cnc4c(N)ncnc43)[C@@H](O)[C@H]2O)[C@@H](O)[C@H]1O
inactive: [1] | [2] | [3]

CN1[C@@H](CC(=O)c2ccccc2)CCC[C@H]1C[C@H](O)c1ccccc1
inactive: [1] | [2] | [3]

CC(C)(C)c1ccc(S(=O)(=O)/C=C/C#N)cc1
inactive: [1] | [2] | [3]

Cn1cc(C2=C(c3ccc(Cl)cc3Cl)C(=O)NC2=O)c2ccccc21
inactive: [1] | [2] | [3]

Oc1ccccc1O
inactive: [1] | [2] | [3]

COC(=O)c1c(C)[nH]c(C)c1C(=O)c1ccccc1Cc1ccccc1
inactive: [1] | [2] | [3]

OCC1O[C@H](O)C(Cl)C(O)C1O (some centres undefined)
inactive: [1] | [2] | [3]

Fc1cccc(/C=N/N=C/c2cccc(F)c2)c1
inactive: [1] | [2] | [3]

Fc1ccc(C(OCCCc2cnc[nH]2)c2ccc(F)cc2)cc1
inactive: [1] | [2] | [3]
